Results on seven molecules are retold here after PubChem BioAssay (EPA / NIEHS).

Active and inactive are the calls of the source. Rule for the calls: active = hit-call score of the fitted dose curve at least 0.9, where 1 is the maximum; inactive = score below 0.9.

A short description of assay [1]: ATG_CRE_CIS: Attagene CIS-FACTORIAL HepG2 Assay for human cAMP Responsive Element (CRE) binding protein 3 (AID 2282926). The settings on record: HepG2 CRE cis-reporter, Attagene multiplexed mRNA; actives raise or lower the signal. The gist of the method:
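Liver-derived HepG2, transfected with a CRE-containing reporter panel, exposed 24 h; transcript levels sized and quantified by capillary electrophoresis of labelled amplicons; signal changes either way referenced to vehicle.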

Assay [2] in a line: ATG_DR4_LXR_CIS: Attagene CIS-FACTORIAL HepG2 Assay for human Liver X Receptor (LXR), DR4 submotif (AID 2282929). The settings on record: HepG2 Attagene DR4 cis-reporter, mRNA transcription; actives raise or lower the signal. The gist of the method:
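DR4 cis-reporter in HepG2, 24 h exposure. Detection: RT-PCR, 6-FAM labelling, CE fragment analysis. Endpoint fitted bidirectionally, DMSO = baseline.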

Assay [3] has as its target Aryl hydrocarbon receptor (Homo sapiens) (UniProt P35869). Briefly: ATG_Ahr_CIS: Attagene CIS-FACTORIAL HepG2 Assay for human Aryl Hydrocarbon Receptor (Ahr) (AID 2282930). The settings on record: HepG2 AhR cis-factorial reporter transcription; actives raise or lower the signal. A digest of the protocol:
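Endogenous factor activity is tracked through cis-promoter reporter units transfected into HepG2 cells. Transcript levels at 24 h are read by fluorescent RT-PCR and capillary electrophoresis, with activity in either direction scored relative to DMSO.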

Assay [4] in a line: ATG_AP_1_CIS: Attagene CIS-FACTORIAL HepG2 Assay for human Activator Protein 1 (AP-1) (AID 2282931). The settings on record: HepG2 Attagene cis-factorial AP-1 reporter mRNA; actives raise or lower the signal. The gist of the method:
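Cis-regulated reporter units transiently expressed in HepG2 report endogenous transcription-factor activity. Signal: reporter mRNA at 24 h, via RT-PCR and fluorescent capillary electrophoresis. Endpoint derived by bidirectional fitting, DMSO as negative control.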

Assay [5] is described as follows: ATG_AP_2_CIS: Attagene CIS-FACTORIAL HepG2 Assay for human Activator Protein 2 (AP-2) (AID 2282932). The settings on record: HepG2 AP-2 cis-reporter, Attagene transcription factor profiling; actives raise or lower the signal. A digest of the protocol:
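Liver-derived HepG2 line, cis-reporter system measuring endogenous factors; 24 h dosing; reporter mRNA detected by fluorescent RT-PCR and capillary electrophoresis.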

The target in assay [6] is Retinoic acid receptor alpha (Homo sapiens) (UniProt P10276). Briefly: ATG_DR5_RAR_CIS: Attagene CIS-FACTORIAL HepG2 Assay for human Retinoic Acid Receptor Alpha (RARE), DR5 submotif (AID 2282934). The settings on record: HepG2 Attagene cis-factorial RARE DR5 reporter, mRNA; actives raise or lower the signal. A digest of the protocol:
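After 24 h of chemical exposure, transiently transfected HepG2 cells were lysed for total RNA; the DR5-regulated reporter transcript was quantified via RT-PCR and capillary electrophoresis, with activity fitted bidirectionally against DMSO.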

Assay [7] addresses Transcription factor E2F1 (Homo sapiens) (UniProt Q01094). The assay can be described thus: ATG_E2F_CIS: Attagene CIS-FACTORIAL HepG2 Assay for human E2F Transcription Factor 1 (AID 2282935). The settings on record: HepG2 Attagene cis-reporter, E2F reporter RNA transcripts; actives raise or lower the signal. A digest of the protocol:
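Liver-derived HepG2 cells expressing transfected promoter-driven reporter units received test chemical for 24 hours. Signal gains or losses were fitted bidirectionally against DMSO.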

Assay [8] is described as follows: ATG_E_Box_CIS: Attagene CIS-FACTORIAL HepG2 Assay for human Enhancer Box (E-box) (AID 2282936). The settings on record: HepG2 E-box cis-reporter transcription, actives raise or lower the signal. A digest of the protocol:
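In this cell-based setup, HepG2 cells bearing transfected promoter-driven reporter units were exposed to chemicals for 24 h; reporter transcripts were amplified, 6-FAM-labelled, cut with HpaI and sized by capillary electrophoresis.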

Assay [9] in a line: ATG_M_61_CIS: Attagene CIS-FACTORIAL HepG2 Assay for M61 Transcription Factor (Internal Marker) (AID 2282937). The settings on record: HepG2 Attagene CIS-FACTORIAL M61 internal marker reporter; actives raise or lower the signal. The gist of the method: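 Background-control endpoint: HepG2 cells with cis-regulated reporter constructs, 24 h exposure, reporter mRNA detected via fluorescent primer extension and capillary electrophoresis; values from bidirectional fitting with DMSO baseline.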

A short description of assay [10]: ATG_EGR_CIS: Attagene CIS-FACTORIAL HepG2 Assay for human Early Growth Response 1 (EGR1) (AID 2282938). The settings on record: HepG2 Attagene CIS-FACTORIAL EGR reporter mRNA; actives raise or lower the signal. The gist of the method:
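Endpoint derived by bidirectional fitting versus DMSO vehicle. Method: cis-promoter reporter units transfected into HepG2, 24 h dosing, RNA isolation, RT-PCR with 6-FAM primer extension and HpaI digestion, then capillary electrophoresis fluorescence detection.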

A short description of assay [11]: ATG_M_19_CIS: Attagene CIS-FACTORIAL HepG2 Assay for M19 Transcription Factor (Internal Marker) (AID 2282939). The settings on record: HepG2 Attagene CIS-FACTORIAL M19 internal marker reporter; actives raise or lower the signal. A digest of the protocol:
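HepG2 cells transiently transfected with cis-regulated multiple reporter transcription units were dosed for 24 h; reporter mRNA was quantified by RT-PCR, 6-FAM primer-extension labelling, HpaI digestion and capillary electrophoresis, with bidirectional fitting against DMSO baseline.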

Assay [12] can be described thus: ATG_Ets_CIS: Attagene CIS-FACTORIAL HepG2 Assay for human Erythroblast Transformation Specific (ETS) (AID 2282941). The settings on record: HepG2 ETS cis-reporter transcription, actives raise or lower the signal. The gist of the method: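 Bidirectional fit versus DMSO of reporter mRNA signal, detected by RT-PCR and capillary electrophoresis in HepG2 cells transiently transfected with cis-element reporters and dosed 24 h.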

For assay [13], the target named is Hepatocyte nuclear factor 3-beta (Homo sapiens) (UniProt Q9Y261). The assay can be described thus: ATG_FoxA2_CIS: Attagene CIS-FACTORIAL HepG2 Assay for human Forkhead box A2 (FOXA2) (AID 2282942). The settings on record: HepG2 cis-reporter transcription factor activity, 24 h; actives raise or lower the signal. The gist of the method:
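Measured: reporter mRNA induction or loss in HepG2 transiently carrying multiple cis-regulated reporter units, 24 h after dosing. Quantified by RT-PCR plus capillary electrophoresis, normalised to DMSO.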

Assay [14] can be described thus: ATG_FoxO_CIS: Attagene CIS-FACTORIAL HepG2 Assay for human Forkhead box O (FoxO) (AID 2282943). The settings on record: HepG2 Attagene cis-reporter, FoxO element, mRNA; actives raise or lower the signal. A digest of the protocol:
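Transfected HepG2 reporter cells exposed to test chemical for 24 h; reporter RNA measured by reverse transcription, PCR and fluorescent capillary electrophoresis; curves fitted for increases and decreases against DMSO.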

Assay [15] in a line: ATG_GATA_CIS: Attagene CIS-FACTORIAL HepG2 Assay for human GATA Binding Protein (AID 2282944). The settings on record: HepG2 GATA cis-element reporter, Attagene multiplex mRNA; actives raise or lower the signal. A digest of the protocol: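 HepG2 cells transiently transfected with multiplexed cis-element reporter units reflecting endogenous transcription factor activity; reporter mRNA measured after 24 h dosing by RT-PCR, 6-FAM labeling, HpaI digestion and capillary electrophoresis. Bidirectional fitting versus DMSO baseline.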

Assay [16] can be described thus: ATG_GLI_CIS: Attagene CIS-FACTORIAL HepG2 Assay for human Zinc Finger Protein GLI1 (AID 2282945). The settings on record: HepG2, Attagene cis-factorial reporter mRNA, GLI element; actives raise or lower the signal. A digest of the protocol:
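Transiently transfected HepG2 cells report endogenous transcription factor activity via cis-element-driven reporter units. After 24 h compound exposure, reporter mRNA was measured by RT-PCR with capillary electrophoresis; bidirectional fitting against DMSO baseline.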

The nature of assay [17]: ATG_CMV_CIS: Attagene CIS-FACTORIAL HepG2 Assay for human CMV (Internal Marker) (AID 2282928).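 Note: endpoint acts as a background internal control marker rather than a target.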 The settings on record: HepG2 CMV promoter reporter, transcription factor profiling; actives raise or lower the signal. A digest of the protocol:
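Reporter transcripts from transfected HepG2 cells are isolated after 24 h of chemical dosing, reverse-transcribed and amplified. Fragments labeled with 6-FAM are cut with HpaI and quantified by capillary electrophoresis; DMSO defines baseline.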

Assay [18] is described as follows: ATG_BRE_CIS: Attagene CIS-FACTORIAL HepG2 Assay for human Bone Morphogenetic Protein (BMP) Response Element (BRE) (AID 2282933). The settings on record: HepG2 BMP response element reporter, Attagene transcription factor profiling; actives raise or lower the signal. A digest of the protocol: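 HepG2 cells transiently transfected with multiplexed cis-element reporter units were dosed with chemical for 24 h. Reporter mRNA was measured by RT-PCR with fluorescent labelling, HpaI digestion and capillary electrophoresis; bidirectional fitting relative to DMSO.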

For assay [19], the target named is CCAAT/enhancer-binding protein beta (Homo sapiens) (UniProt P17676). Briefly: ATG_C_EBP_CIS: Attagene CIS-FACTORIAL HepG2 Assay for human CCAAT/Enhancer Binding Protein (C/EBP) beta (AID 2282927). The settings on record: HepG2 Attagene cis-factorial transcription factor reporter; actives raise or lower the signal. The gist of the method: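 HepG2, transient MRTU transfection, 24 h treatment. RT-PCR plus CE fluorescence; DMSO negative control, bidirectional fit.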
CCAAT/enhancer-binding protein beta (Homo sapiens), sequence (P17676 whole entry, looked up): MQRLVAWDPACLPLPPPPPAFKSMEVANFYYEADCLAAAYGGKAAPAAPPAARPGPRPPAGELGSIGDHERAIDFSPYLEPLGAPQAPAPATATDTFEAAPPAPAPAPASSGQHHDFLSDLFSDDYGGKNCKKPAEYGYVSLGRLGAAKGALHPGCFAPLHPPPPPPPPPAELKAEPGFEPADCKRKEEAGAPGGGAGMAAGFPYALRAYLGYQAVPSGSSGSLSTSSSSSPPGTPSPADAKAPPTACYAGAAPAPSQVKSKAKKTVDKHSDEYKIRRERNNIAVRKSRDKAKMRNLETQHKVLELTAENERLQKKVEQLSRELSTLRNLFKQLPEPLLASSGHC

Hepatocyte nuclear factor 3-beta (Homo sapiens), sequence (Q9Y261 whole entry, looked up): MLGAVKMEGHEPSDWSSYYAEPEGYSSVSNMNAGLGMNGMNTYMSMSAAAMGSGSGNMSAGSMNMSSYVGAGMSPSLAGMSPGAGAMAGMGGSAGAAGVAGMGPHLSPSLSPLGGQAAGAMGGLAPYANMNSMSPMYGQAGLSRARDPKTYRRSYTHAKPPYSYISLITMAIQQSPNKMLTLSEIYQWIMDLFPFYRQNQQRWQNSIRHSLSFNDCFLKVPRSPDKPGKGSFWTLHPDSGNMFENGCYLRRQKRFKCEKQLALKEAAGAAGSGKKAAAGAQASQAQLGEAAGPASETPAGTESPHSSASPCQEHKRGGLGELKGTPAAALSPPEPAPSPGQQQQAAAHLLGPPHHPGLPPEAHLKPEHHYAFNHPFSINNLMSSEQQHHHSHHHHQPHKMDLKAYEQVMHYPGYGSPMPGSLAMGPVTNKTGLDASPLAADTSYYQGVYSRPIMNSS
Retinoic acid receptor alpha (Homo sapiens), sequence (P10276 whole entry, looked up): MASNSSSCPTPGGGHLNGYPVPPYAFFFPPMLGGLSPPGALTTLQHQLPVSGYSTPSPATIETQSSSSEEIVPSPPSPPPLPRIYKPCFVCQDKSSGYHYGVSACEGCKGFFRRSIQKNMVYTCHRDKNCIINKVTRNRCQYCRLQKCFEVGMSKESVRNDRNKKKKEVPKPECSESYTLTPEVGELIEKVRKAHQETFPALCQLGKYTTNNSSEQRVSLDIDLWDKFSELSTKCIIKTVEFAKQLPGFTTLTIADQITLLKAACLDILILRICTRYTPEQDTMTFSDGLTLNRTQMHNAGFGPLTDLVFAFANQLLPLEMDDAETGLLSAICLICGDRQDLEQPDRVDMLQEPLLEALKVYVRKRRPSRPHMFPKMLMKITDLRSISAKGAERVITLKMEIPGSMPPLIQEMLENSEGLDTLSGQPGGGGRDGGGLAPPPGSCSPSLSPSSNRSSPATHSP
Aryl hydrocarbon receptor (Homo sapiens), sequence (P35869 whole entry, looked up): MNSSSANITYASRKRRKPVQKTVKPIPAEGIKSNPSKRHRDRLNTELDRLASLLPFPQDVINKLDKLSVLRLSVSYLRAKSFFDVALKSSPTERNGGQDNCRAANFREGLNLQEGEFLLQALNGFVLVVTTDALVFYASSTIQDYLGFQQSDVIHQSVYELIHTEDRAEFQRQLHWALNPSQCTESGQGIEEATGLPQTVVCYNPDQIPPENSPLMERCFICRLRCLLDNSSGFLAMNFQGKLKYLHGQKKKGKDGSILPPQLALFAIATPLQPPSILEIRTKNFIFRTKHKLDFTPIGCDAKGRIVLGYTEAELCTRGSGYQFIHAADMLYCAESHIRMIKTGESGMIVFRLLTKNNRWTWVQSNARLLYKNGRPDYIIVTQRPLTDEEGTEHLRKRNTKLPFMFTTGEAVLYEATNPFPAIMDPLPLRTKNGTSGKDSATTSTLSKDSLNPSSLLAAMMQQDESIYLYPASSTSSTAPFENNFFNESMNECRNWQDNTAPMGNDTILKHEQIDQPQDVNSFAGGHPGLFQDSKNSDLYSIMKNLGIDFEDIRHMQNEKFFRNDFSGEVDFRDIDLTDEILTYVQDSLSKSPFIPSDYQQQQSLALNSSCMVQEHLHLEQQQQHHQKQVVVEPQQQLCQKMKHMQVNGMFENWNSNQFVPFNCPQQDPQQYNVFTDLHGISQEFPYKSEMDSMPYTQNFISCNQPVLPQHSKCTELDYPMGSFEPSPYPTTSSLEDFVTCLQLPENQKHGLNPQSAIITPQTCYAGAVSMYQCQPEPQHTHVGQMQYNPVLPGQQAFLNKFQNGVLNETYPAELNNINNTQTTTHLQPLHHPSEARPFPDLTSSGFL
Transcription factor E2F1 (Homo sapiens), sequence (Q01094 whole entry, looked up): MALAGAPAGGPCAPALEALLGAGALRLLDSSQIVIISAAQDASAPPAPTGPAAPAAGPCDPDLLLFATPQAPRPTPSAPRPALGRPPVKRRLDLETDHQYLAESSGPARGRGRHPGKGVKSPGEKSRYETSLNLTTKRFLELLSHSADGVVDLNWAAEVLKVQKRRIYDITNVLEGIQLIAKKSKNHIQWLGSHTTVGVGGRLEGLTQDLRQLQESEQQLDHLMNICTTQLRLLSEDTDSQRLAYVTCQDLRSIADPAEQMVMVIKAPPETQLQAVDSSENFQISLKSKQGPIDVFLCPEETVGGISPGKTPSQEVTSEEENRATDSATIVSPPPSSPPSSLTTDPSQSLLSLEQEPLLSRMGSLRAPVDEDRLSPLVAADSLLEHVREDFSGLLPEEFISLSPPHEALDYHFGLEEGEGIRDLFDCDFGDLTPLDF

Regarding `Cc1ncc[nH]1`, the outcome in assay [1], in assay [2], in assay [3], in assay [4], in assay [5] and in assay [6] was inactive. In addition, the molecule was called inactive in [7], in [8], in assay [9], in assay [10], in [11] and in assay [12]. Moreover, the result in assay [13], in assay [14], in assay [15] and in assay [16] was inactive.

As to `Cc1cccc(Nc2ccccc2)c1`, the result in assay [1], in assay [17], in assay [3], in [5], in assay [18] and in assay [6] was inactive. In addition, the outcome in assay [8], in [9], in [11], in assay [13], in [15] and in assay [16] was inactive. The AC50 was 67.5 µM (active) in [2], 139 µM (active) in assay [4], 73.8 µM (active) in [10] and 154 µM (active) in assay [12].

Regarding `CS(=O)(=O)c1ccc(Cl)cc1`, the outcome in [1], in assay [17], in assay [2], in assay [3], in [4] and in assay [5] was inactive. In addition, the molecule was classed as inactive in [18], in [6], in [8], in assay [9], in assay [11] and in assay [12]. The result in assay [13], in [14], in assay [15] and in assay [16] was inactive.

In the case of `O=C(O)CCCCCCCCCCCC(=O)O`, the molecule was called inactive in assay [1], in [17], in assay [2], in [3], in assay [4] and in assay [5]. The molecule was classed as inactive in [18], in assay [6], in [7], in [8], in [9] and in assay [10]. Moreover, the molecule was called inactive in [11], in [12], in [13], in [14], in assay [15] and in assay [16].

On to `CC(C)(C)CC(C)(C)c1ccc(OCCOCC[N+](C)(C)Cc2ccccc2)cc1`, for which the call in [1], in assay [3], in assay [5], in assay [18], in assay [6] and in assay [7] was inactive. Besides, the molecule was called inactive in assay [9], in assay [10], in assay [11], in assay [12], in assay [13] and in assay [14]. In addition, the result in assay [15] and in assay [16] was inactive. In addition, the AC50 in assay [17] is 14.8 µM (active); in assay [2] it was 8.35 µM (active); in [4], 8.35 µM (active); in [8], 12.3 µM (active).

On to `COc1cccc(OC)c1O`, for which the outcome in assay [19], in [17], in assay [3], in [4], in assay [5] and in [18] was inactive. Also, the outcome in [6], in [7], in assay [8], in [9], in assay [10] and in [11] was inactive. Further, the molecule was called inactive in assay [12], in [13], in [14], in assay [15] and in assay [16].

For the molecule `CC(=O)O[C@@H]1C[C@@H]2CC[C@@]1(C)C2(C)C`, the result in assay [19], in [17], in assay [2], in [3], in assay [4] and in assay [5] was inactive. The molecule was called inactive in assay [18], in assay [6], in [8], in assay [9], in assay [11] and in [12]. Besides, the molecule was classed as inactive in [13], in assay [14], in [15] and in assay [16].
